A number with no mark means an inactive call. Activity calls are given as the source filed them.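 The calls were made as follows: active = calcium response above 60% of the acetylcholine maximum at human M5, as a positive modulator; inactive = the rest.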
Target: Muscarinic acetylcholine receptor M5 (Homo sapiens) (UniProt P08912)
Test: potentiators of ACh response at human M5 – cell-based, single concentration, CHO-K1 hM5, calcium flux (AID 743100)
Conditions: CHO-K1 hM5, Fluo-4 calcium flux, ACh EC20, active compounds read high; at 10 µM unless noted

Muscarinic acetylcholine receptor M5 (Homo sapiens), sequence (P08912 whole entry, looked up): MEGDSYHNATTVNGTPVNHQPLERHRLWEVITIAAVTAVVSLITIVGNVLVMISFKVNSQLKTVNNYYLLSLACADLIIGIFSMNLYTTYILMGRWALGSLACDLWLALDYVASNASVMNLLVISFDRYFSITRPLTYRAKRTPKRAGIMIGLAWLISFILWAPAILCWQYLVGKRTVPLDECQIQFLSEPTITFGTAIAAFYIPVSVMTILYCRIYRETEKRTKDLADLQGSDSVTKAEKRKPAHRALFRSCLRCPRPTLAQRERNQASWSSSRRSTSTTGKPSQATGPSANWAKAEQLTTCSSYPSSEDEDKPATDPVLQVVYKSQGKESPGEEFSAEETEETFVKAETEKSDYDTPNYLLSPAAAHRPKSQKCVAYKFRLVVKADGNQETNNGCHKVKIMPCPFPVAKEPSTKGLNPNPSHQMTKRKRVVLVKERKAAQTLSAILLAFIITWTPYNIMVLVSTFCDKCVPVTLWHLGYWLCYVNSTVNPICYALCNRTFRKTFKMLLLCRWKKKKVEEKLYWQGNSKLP

| SMILES | % ACh max response |
| --- | --- |
| CCN(Cc1ccc(OC)cc1)C(=O)C1CCN(S(=O)(=O)c2ccc3cn[nH]c3c2)CC1 | 32% |
| CCN(Cc1ccccc1OC)C(=O)C1CCN(S(=O)(=O)c2ccc3cn[nH]c3c2)CC1 | 84.5% (active) |
| CCN(CC1CCN(S(=O)(=O)c2ccc(OC)cc2)CC1)C(=O)c1ccccc1 | 15.2% |
| CCN(Cc1ccccc1)C(=O)C1CCN(S(=O)(=O)c2cccc3c2OCCO3)CC1 | 48% [at 30 µM] |
| CCN(Cc1ccccc1)C(=O)C1CCN(S(=O)(=O)c2cccc(C#N)c2)CC1 | 61% [at 30 µM] (active) |
| CCN(Cc1ccncc1)C(=O)C1CCN(S(=O)(=O)c2ccc3cn[nH]c3c2)CC1 | 22.4% |
| CCN(Cc1cc(F)ccc1F)C(=O)C1CCN(S(=O)(=O)c2ccc3cn[nH]c3c2)CC1 | 57.2% |
| CCN(Cc1ccccc1)C(=O)C1CCN(S(=O)(=O)c2ccccc2C)CC1 | 28.6% [at 30 µM] |
| CCN(C(=O)C1CCN(S(=O)(=O)c2ccc3c(c2)CCO3)CC1)[C@H](C)c1ccccc1 | 97.5% (active) |
| CCN(Cc1ccccc1C(F)(F)F)C(=O)C1CCN(S(=O)(=O)c2ccc3cn[nH]c3c2)CC1 | 84.2% (active) |
| CCN(C(=O)C1CCN(S(=O)(=O)N(C)C)CC1)[C@H](C)c1ccccc1 | 29.1% |
| CCN(Cc1ccccc1)C(=O)C1CCN(S(=O)(=O)c2ccccn2)CC1 | 36.4% |
| CCN(Cc1ccccc1C)C(=O)C1CCN(S(=O)(=O)c2ccc3cn[nH]c3c2)CC1 | 85.1% (active) |
